The list is not random: actives were taken first. Their share in the collection is about 10%.
HPGD inh: inhibitors of human 15-hydroxyprostaglandin dehydrogenase (HPGD) | purified HPGD, NADH fluorescence kinetic, PGE2 substrate | hit rate 4.3% among 150,000 | Potency, µM, for the others: at the highest dose activity change, negative = inhibition, actives largely listed as inhibitors; note: potency is the fitted concentration of half-maximal effect
Target sequence (P15428 whole entry, looked up): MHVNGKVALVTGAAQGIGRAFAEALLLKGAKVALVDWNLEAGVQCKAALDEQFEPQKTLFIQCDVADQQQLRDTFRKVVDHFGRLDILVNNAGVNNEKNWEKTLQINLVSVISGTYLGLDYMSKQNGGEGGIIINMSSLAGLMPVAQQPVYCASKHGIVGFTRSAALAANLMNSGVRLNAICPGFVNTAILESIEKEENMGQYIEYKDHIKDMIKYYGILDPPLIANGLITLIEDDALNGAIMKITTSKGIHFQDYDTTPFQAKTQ
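20 nM HPGD preincubated 15 min at room temperature with compound in 50 mM Tris-HCl pH 8, 0.01% Tween 20. Started with 1 mM NAD+ and 30 uM prostaglandin E2; NADH fluorescence (360/450 nm) read 5 times over 30-s intervals, last minus first.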
IMPase inh: IMPase inhibition in cells; P97697; CHO-M1 cells, IP1 accumulation, HTRF TR-FRET ratio; inhibition (IP1 accumulation), % at 46.1 µM; 120,000 tested, under 10 active; AID 901; active = well fitted curve in the direction sought with a large enough effect in the signal ratio, not every such curve was filed as active; inconclusive = small, poorly fitted or top-dose-only effect, or a change in a side signal; inactive = no such curve, though single readings can be large or run the other way; the % refers to the signal ratio;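 note: cells stimulated with carbachol in lithium chloride buffer; plate controls were DMSO basal wells for no effect and reference inhibitor wells for full effect; higher means more IMPase inhibition seen as more IP1 and lower FRET ratio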
Target sequence (P97697 whole entry, looked up): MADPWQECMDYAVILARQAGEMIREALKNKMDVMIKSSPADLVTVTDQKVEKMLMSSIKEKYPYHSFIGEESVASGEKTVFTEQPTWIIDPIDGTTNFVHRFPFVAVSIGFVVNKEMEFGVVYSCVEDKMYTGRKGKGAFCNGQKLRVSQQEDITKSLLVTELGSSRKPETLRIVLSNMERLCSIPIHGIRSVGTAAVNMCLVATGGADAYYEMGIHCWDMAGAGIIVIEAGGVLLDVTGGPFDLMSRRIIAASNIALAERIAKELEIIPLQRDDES
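Carbachol-driven Gq signalling in CHO-M1 cells (2000/well) generates IP1. Compounds that block IMPase raise IP1 and so reduce the FRET signal from Eu-anti-IP1 and d2-IP1 after a 10 min room-temperature lysis.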
Lamin A splicing: changes lamin A minigene splicing in HeLa cells. HeLa LMNA splicing GFP/RFP minigene ratio, 48 h. Potency, µM (top dose mostly 46.1 µM), without a hit: at the highest dose ratio change, negative = inhibition, actives largely listed as inhibitors. hit rate 0.01% among 200,000. AID 1487; active = well fitted inhibition curve with a large enough effect in the signal ratio, with a control signal flat, not every such curve was filed as active; inconclusive = small, poorly fitted or top-dose-only effect, or effect the other way, or a change in a side signal; the % refers to the signal ratio; note: potency is the fitted concentration of half-maximal effect
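Read-out is the ratio of GFP to DsRed2 object intensity, acquired by 488 nm laser-scanning cytometry on HeLa lamin A-EGFP minigene reporter cells. Compound incubation 48 hrs at 37 °C in Opti-MEM with 2% FBS; DMSO 0.5% final.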
Luc counter: counter-screen: inhibitors of Kinase-Glo firefly luciferase | Potency, µM (highest dose often 38.3 µM), for the others: at the top dose activity change, negative = inhibition, usual class: inhibitors | Q27757 | Kinase-Glo luciferase, ATP luminescence, 8 min | hit rate 0.28% among 200,000; active = well fitted inhibition curve with a large enough effect; inconclusive = small, poorly fitted or top-dose-only effect; note: potency is the fitted concentration of half-maximal effect; nearly all actives have a fitted effect of over 60% in size
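Light output from Kinase-Glo luciferase with luciferin and 10 uM ATP in 50 mM imidazole pH 7.2, KCl, MgCl2, Tween 20, BSA; compound pin-delivered, 8-min ambient incubation, then luminescence read.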
PNC assembly inh: blocks assembly of the perinucleolar compartment; PC3M PTB-GFP, PNC prevalence imaging, 16 h; stronger effect = lower value; activity change (PNC), negative = inhibition, % at 10 µM; hit rate 3.1% among 140,000;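 active = readout at or below -70, meaning at least 70% loss of cells showing the perinucleolar compartment, a nuclear body marking cancer cells; inconclusive = readout between -30 and a set limit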;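 note: plate controls were DMSO wells for no effect and camptothecin positive control wells for full effect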
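Read-out is percentage of cells bearing a perinucleolar compartment, from automated 20x imaging of fixed, Hoechst-stained PC3M PTB-GFP cells. Cells were seeded 4 h, then exposed 16 h to compound (23 nl of library stock) in duplicate plates.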
ALDH1A1 block: ALDH1A1 (human) enzyme inhibition; P00352; Purified ALDH1A1, NADH fluorescence, propionaldehyde substrate; Potency, µM (highest dose often 75.3 µM), for inactives: top-dose activity, negative = inhibition, hits mostly inhibitors; hit rate 7.3% among 220,000;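 note: potency is the fitted concentration of half-maximal effect; plate controls were no enzyme wells and a reference inhibitor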
The depositor's hits bear a star; ? = inconclusive; / = not tested or not shown; [ ] = remark or other dose. Unless noted, calls come from the whole dose curve; as a rule, active = well fitted inhibition curve with a large enough effect (not every such curve was filed as active); inconclusive = small, poorly fitted or top-dose-only effect, or another doubt; inactive = no such curve, though single readings can be large or run the other way. Unless noted, % is set by controls: 0 for no effect and ±100 for the full control effect.

SMILES | HPGD inh | IMPase inh | Lamin A splicing | Luc counter | PNC assembly inh | ALDH1A1 block
O=C(CSc1nccn1Cc1ccc(Cl)cc1)Nc1ccc2c(c1)OCCO2 | / | / | 11%[46 µM] | / | / | /
O=C(Cc1cccs1)N1CCCC(c2nc3c(nnn3Cc3ccccc3Cl)c(=O)[nH]2)C1 (centres undefined) | ? | 7 | 25% | -4% | 14 | ?
Cc1cc(C)c2ccc(=S)[nH]c2n1 | / | / | -6%[9.22 µM] | 0% | / | 3.5µM*
COCCn1c(=O)cnc2cnc(Oc3ccccc3)nc21 | / | / | 2% | / | / | ?
CCOC(=O)c1c(NC(=S)Nc2ccc(OC)cc2)sc2c1CCC2 | -21% | 6 | -10% | -2% | -6 | ?
CCOC(=O)C1=C(C)NC(=S)NC1c1cccc(O)c1 (centres undefined) | ? | -3 | / | -8% | / | 1.1µM*
[O-]/C(=C(\C(=S)Nc1cccc2ccccc12)[n+]1ccccc1)c1ccc(OC(F)F)cc1 | / | / | 3%[46 µM] | -1% | / | 19µM*
Cc1ccc(C(=O)N2CCN(c3ccc(NC(=S)NC(=O)c4cccs4)cc3)CC2)cc1 | / | / | ? | -1% | / | 14µM*
O=S(=O)(c1ccccc1)N1CCC[C@@]2(CCN(C(c3ccccc3)c3ccccc3)C2)C1 | -12% | / | / | -1% | / | -3%
Cc1ccc(S(=O)(=O)Nc2cccc(-c3ccc(N4CCC(C)CC4)nn3)c2)s1 | / | / | -5%[46 µM] | / | / | /
C=CCOC(=O)NC(c1ccc(F)c(F)c1)C(C(C)=O)C(=O)OC (centres undefined) | -6% | / | / | -1% | / | 3%
Cc1ccc(NC(=O)Cn2cc(C(=O)c3ccco3)c3ccccc32)cc1C | / | 2 | / | / | / | /
Cc1ccc(-c2nnn(CC(=O)N(CC(=O)NCc3ccccc3)c3cccc(C)c3C)n2)o1 | 25µM* | -10[1.84 µM] | -14% | 1% | ? | 10µM*
CCOc1ccc(S(=O)(=O)N/N=C(\C)C2CCCCC2)cc1 | -8% | / | -2% | 3% | 45 | 1.8µM*
COc1ccccc1CNc1ncnc2c1c(-c1ccccc1)cn2-c1cccc(C)c1 | / | / | -11%[46 µM] | / | / | /
O=C(O)CC(c1cccc2ccccc12)n1cccc1 (centres undefined) | 35µM* | -19 | 2% | -3% | 44 | -7%
Cc1ccsc1/C=N/n1c(C2CCCCC2)n[nH]c1=S | 13µM* | 14 | -4% | 0% | 0 | ?
COc1ccc(NC(=O)c2cc(S(=O)(=O)N3CCCCCC3)cn2C)cc1Cl | / | / | -1%[46 µM] | / | / | /
[N-]=[N+]=NCC1OC(n2cnc3c(=O)[nH]c(N)nc32)C(O)C1O (centres undefined) | -9% | / | -8% | 0% | / | 8%
CCCCOC(=O)CSc1nc(N)c(C#N)c(-c2ccc(OCC)cc2)c1C#N | -17% | ? | 6% | -1% | ? | 20µM*
[O-]/[N+](=C\c1ccncc1)c1ccc(Br)cc1 | ? | / | 0% | -3% | ? | 1.1µM*
Cc1ccc(C)c(Nc2nnc(-c3ccc(C)c(S(=O)(=O)N4CCN(C)CC4)c3)c3ccccc23)c1 | / | 1 | / | / | / | /
Cc1cc2nc(-c3ccc(SCC(=O)N4CCOCC4)nc3)[nH]c2cc1C | ? | -2 | -16% | ? | -89* | ?
S=c1[nH]nc(-c2ccccn2)n1/N=C/c1cccc2ccccc12 | 3.5µM* | / | -4% | -5% | ? | ?
COC(=O)c1cc(=O)nc2sc3ccccc3n12 | -6% | 2 | 0% | -3% | 15 | ?
SMILES | HPGD inh | IMPase inh | Lamin A splicing | Luc counter | PNC assembly inh | ALDH1A1 block
CCN(c1cccc(C)c1)S(=O)(=O)c1ccc(N2CCCCS2(=O)=O)cc1 | / | / | 16%[46 µM] | / | / | /
Cc1ccc(NC(=O)CCn2nc(-c3ccccc3)c3ccccc3c2=O)c(C)c1 | / | 9 | / | / | / | /
CC(=O)Nc1ccc(NC(=O)COC(=O)Cc2c[nH]c3ccccc23)cc1 | -7% | / | -3% | -2% | 49 | 14µM*
CCN(CC)C(=O)c1ccc2c(c1)nnn2C | 16µM* | / | -4% | -4% | ? | 11%
N#CCCN(C(=O)CCl)c1cccc(Cl)c1 | / | / | / | -1% | / | 0.11µM*
CC(C(=O)N1CCCc2c1c(=O)oc1ccc(O)cc21)N1CCc2ccccc2C1 (centres undefined) | / | 4 | -2% | / | -14 | ?
COc1ccc(NC(=O)CC2Nc3cc(C)c(C)cc3NC2=O)c([N+](=O)[O-])c1 (centres undefined) | / | / | / | -2% | / | 5%
CN(C)S(=O)(=O)c1cccc(NC(=O)c2ccc(N3CCOCC3)c([N+](=O)[O-])c2)c1 | -17% | / | ? | 1% | -10 | 18µM*
COC(=O)C[C@H]1c2ccccc2[C@H]2C(=C[C@@H](C)[C@H]3C(=O)N(O)C(=O)[C@H]32)N1C(=O)OC | -10% | / | ? | -3%[7.66 µM] | / | -17%[13.5 µM]
COC(=O)CSc1n[nH]c(-c2ccncc2)n1 | -12% | -5 | -5% | -5% | -13 | -2%
CCc1cccc(NS(=O)(=O)c2cc(-c3cnc(C)o3)ccc2OC)c1 | / | / | -26%[46 µM] | / | / | /
O=C(Nc1ccccc1Cl)N1CCN(C/C=C/c2ccccc2)CC1 | -3% | / | 5% | 3% | -91* | 10%
O=C(NCc1cn2ccsc2n1)c1c(F)cccc1Cl | 8.9µM* | 11 | -3% | 3% | 29 | 1%
O=C(O)c1cc(-c2cccnc2)nc2ccc(Br)cc12 | / | / | / | 1% | / | 5%
CC(C)CCNC(=O)c1ccc2c(SCC(=O)O)c3c(nc2c1)CCCC3 | 28µM* | / | -4% | 3% | 3 | ?
Cc1ccc(C(=O)O/N=C(\c2ccccc2)c2cccnc2)cc1 | -8% | / | -14% | 1% | -29 | ?
COc1ccc(Oc2ncc3nc(-c4ccc(F)cc4)c(=O)n(CCC#N)c3n2)cc1 | / | / | -6% | / | / | -3%
O=C1CCCc2c1cc(C(=O)O)c(=O)n2-c1ccccc1 | / | / | ? | 0% | / | 1%
NNC(=O)CN1CCCc2ccccc21 | / | / | -10%[46 µM] | -2% | / | 6.3µM*
Cc1ccc2cc(CN(Cc3cccs3)Cc3nnnn3CC3CCCO3)c(=O)[nH]c2c1 (centres undefined) | -13% | ? | -5% | -2% | 23 | 7.9µM*
CCN(C(=O)Cn1c(SCC(=O)Nc2ccc(OC)cc2)nc2ccccc21)c1cccc(C)c1 | / | / | -18%[46 µM] | / | / | /
Cc1sc(NC(=O)CSc2nnc(C(C)C)n2C)c(C#N)c1C | 2% | -4[0.369 µM] | ? | -3% | -86* | -10%
O=C1N=C(N2CCOCC2)S/C1=C\c1ccc(OS(=O)(=O)c2ccccc2)cc1 | / | / | / | 1% | / | 28µM*
CCc1ccc(NC(=O)CSC2=Nc3ccccc3C3=NC(CCC(=O)NCc4ccco4)C(=O)N23)cc1 (centres undefined) | / | / | -1%[46 µM] | / | / | /
COc1ccc(C(=O)N2CCC3(CC2)CN(c2ccccc2)C3)cc1 | -7% | / | / | -2% | / | -16%
Cc1ccccc1C(=O)/C=C1\NC(=O)CS1 | 16µM* | -2 | ? | -5% | -14 | 25µM*
